Assay [1] deals with T1, Aspartate--tRNA(Asp/Asn) ligase (Mycobacterium tuberculosis (strain ATCC 25618 / H37Rv)) (UniProt P9WFW3).
T1 sequence (whole entry): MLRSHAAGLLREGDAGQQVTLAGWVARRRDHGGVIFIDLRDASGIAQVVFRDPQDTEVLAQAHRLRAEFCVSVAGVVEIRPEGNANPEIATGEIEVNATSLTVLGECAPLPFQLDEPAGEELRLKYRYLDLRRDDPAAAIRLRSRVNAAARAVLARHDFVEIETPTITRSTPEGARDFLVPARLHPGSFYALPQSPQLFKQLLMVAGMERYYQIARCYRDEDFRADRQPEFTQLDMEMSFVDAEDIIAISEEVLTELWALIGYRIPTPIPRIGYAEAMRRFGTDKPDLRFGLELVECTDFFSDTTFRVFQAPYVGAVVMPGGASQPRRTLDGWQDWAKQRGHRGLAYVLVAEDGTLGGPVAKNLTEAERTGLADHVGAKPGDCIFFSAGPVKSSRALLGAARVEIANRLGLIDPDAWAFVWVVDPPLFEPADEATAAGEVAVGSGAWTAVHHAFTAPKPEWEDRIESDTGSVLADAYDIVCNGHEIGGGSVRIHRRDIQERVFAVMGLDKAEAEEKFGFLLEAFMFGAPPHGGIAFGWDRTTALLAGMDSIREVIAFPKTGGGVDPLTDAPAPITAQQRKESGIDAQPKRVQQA
Description: Assay for Asp RNA synthetase-1 from Mycobacterium tuberculosis. Format: functional. Set-up: scale not given: direction of the effect not stated beside the values. Particulars: 30 µM.

In assay [2] the target is Shiga toxin 2 (Escherichia coli O157:H7) (UniProt P09385+P09386). Briefly: E. coli 0.157:H7 Shiga Toxin SOP - stx2 screening assay. Format: functional. Details: scale not given: direction of the effect not stated beside the values. Particulars: 30 µM.

We go through 51 compounds from ChEMBL document CHEMBL3988442, “University of Dundee, Small-Polar-MMV Screening Library” (2021).

The structures appear in SMILES notation.

In the case of `CN(C)CCN1CCCC12CCN(C(=O)c1cnccn1)CC2`, the Percent Effect in assay [1] stood at 1.96%; in assay [2] it was 0.984%.
On the same counts, the results for `CNc1cc(N2CCCC2CNCc2c[nH]nc2C(C)(C)C)ncn1` (configuration not stated) are 1.25% and -11.5%.
In the case of `O=C(Nc1ccnc(OC2CCOC2)c1)C1CCC1` (configuration not stated), the Percent Effect in assay [1] is -4.32%; in assay [2], -20.1%.
On the same counts, the results for `O=C(c1ccc(O)cc1)N1CCN(C(=O)c2ccc3c(c2)COC3)CC1` are -1.8% and -20%.
Regarding `Cc1cc(S(=O)(=O)NCc2cccc(C(=O)N3CCCC3)c2)c(C)s1`, the Percent Effect came out at 2.16% in assay [1] and 5.68% in assay [2].
On the same counts, the results for `COc1cccc(N2CCN(Cc3ccc(NC(C)=O)cc3)CC2=O)c1` are -1.75% and -2.21%.
In the same order, the values of `CN(CCCC#N)C1CCCN(Cc2noc(C3CC3)n2)C1` (configuration not stated) are -2.54% and 7.14%.
On the same counts, the results for `CCOCc1ncn2c1CN(C(=O)Nc1cccc(C)c1)CC2` are 1.59% and -12.7%.
On to `COc1ccc(Cc2cccc(C3CCN(C)CC3)n2)cc1`, for which the Percent Effect is -1.77% in assay [1] and -4.18% in assay [2].
With `Cn1cc(C2CCCN2C(=O)Cc2n[nH]c3ccccc23)cn1` (configuration not stated), the Percent Effect was -9.51% in assay [1] and -33.7% in assay [2].
On the same counts, the results for `COCCOc1ccc(NC(=O)C2CC(=O)N(C)C2)cn1` (configuration not stated) are 3.77% and -88.5%.
For the compound `CN1CCN(Cc2cn3c(n2)CN(C(=O)N2CCOCC2)CC3)CC1`, the values for the Percent Effect in assay [1] and in assay [2] were 5.44% and -16.4%, respectively.
In the case of `O=C(CCOc1cccc(F)c1)N1CCCC(n2cncn2)C1` (configuration not stated), the Percent Effect is -2.92% in assay [1] and 5.88% in assay [2].
On the same counts, the results for `CCn1ccnc1CN1CCCN(C(=O)Cn2nc(C)cc2C)CC1` are 3.14% and 8.68%.
Turning to `COCCN1CCN(CCCS(C)(=O)=O)CC1C` (configuration not stated), the Percent Effect in assay [1] was -5.8%; in assay [2] it was -23.7%.
In the same order, the values of `Fc1ccc2[nH]c(C3CCCN3CCc3ccccn3)nc2c1` (configuration not stated) are 7.64% and -16.2%.
In the same order, the values of `Cc1cc(N2CCCN(C(=O)Cc3csc(C)n3)CC2)ccn1` are 0.502% and 3.59%.
As to `COc1cc2cc(C(=O)O)n(C)c2cc1OC`, the Percent Effect was -0.697% in assay [1] and -0.0542% in assay [2].
Consider `COCCN1C(=O)C[C@@H]2[C@H]1CCN2C(=O)COc1ccccc1`, for which the Percent Effect in assay [1] was -2.36%; in assay [2], -1.37%.
As for `CCN(CC1CCCO1)C(=O)Nc1cc(C(=O)OC)ccc1F` (configuration not stated), the Percent Effect in assay [1] is -1.37%; in assay [2], 15.3%.
On the same counts, the results for `COc1ccc(C)cc1CNCc1ccc(-n2nc(C)cc2C)nc1` are -2.68% and 26.6%.
On the same counts, the results for `O=C(c1ccncc1)N1CCC2(CC1)CC(Oc1cccnc1)CO2` (configuration not stated) are 4.1% and 12.2%.
Consider `Cc1ccccc1C(=O)NCc1ccc(N2CCNC(=O)C2)c(F)c1`, for which the Percent Effect in assay [1] is -0.569%; in assay [2], 0.0326%.
On the same counts, the results for `CN(C)C(=O)C1CCCN1CCCNC(=O)c1ccccc1F` (configuration not stated) are 7.07% and -18.5%.
Regarding `Cc1cccc(Cn2ccc(NS(C)(=O)=O)n2)c1`, the Percent Effect in assay [1] is 6.96%; in assay [2], -21.6%.
In the same order, the values of `CCn1nc(C)c2nc(C(C)C)nc(N3CCCCC3)c21` are 8.83% and -36.2%.
As for `CN(C)c1ncc(CN2CCOC(C(=O)Nc3ccccc3)C2)cn1` (configuration not stated), the Percent Effect was 6.13% in assay [1] and -0.28% in assay [2].
On the same counts, the results for `COc1ccccc1OCC(=O)NS(=O)(=O)c1ccccc1Br` are 5.46% and -14.2%.
In the same order, the values of `COc1cccc(COCC(O)CN2CC(n3cccn3)C2)c1` (configuration not stated) are -2.41% and 16.5%.
On to `O=C(c1ccsc1)N1C[C@@H]2C[C@@H](c3nnc(C4CC4)o3)O[C@@H]2C1`, for which the Percent Effect in assay [1] is 6.08%; in assay [2], -18.3%.
Regarding `CCCn1nc2c(cc1=O)CN(Cc1cc(C)on1)CC2`, the Percent Effect in assay [1] is 10%; in assay [2], -9.16%.
`CCOC(=O)CCNC(=O)N1CCN(c2nc3ccccc3n2C)CC1`: the values for the Percent Effect in assay [1] and in assay [2] were -4.71% and -68.4%, respectively.
In the same order, the values of `CN1CCOC(CNCCc2ccccn2)C1` (configuration not stated) are -3.97% and -10.7%.
As for `CC(C)c1noc(C(C)N2CCN(CCO)CC2)n1` (configuration not stated), the Percent Effect was determined as 13% in assay [1] and 16.1% in assay [2].
In the case of `Cn1c(CN2CCOC(c3nc(C(C)(C)C)n[nH]3)C2)nnc1C1CC1` (configuration not stated), the Percent Effect in assay [1] is -5.04%; in assay [2], -21.1%.
On the same counts, the results for `CCc1nc2n(n1)CC(NCC(=O)Nc1ccc(Cl)cn1)CC2` (configuration not stated) are 0.314% and 2.33%.
Regarding `Cc1ccn(CCC(=O)N2CCOC(c3nc(-c4cccs4)no3)C2)n1` (configuration not stated), the figures for the Percent Effect in assay [1] and in assay [2] were -0.897% and 37.2%, respectively.
Regarding `CSCC(=O)N1CCC2(CC1)c1ccccc1CC2O` (configuration not stated), the Percent Effect in assay [1] was 0.357%; in assay [2], -32.5%.
With `O=C(CCCc1ccc(F)cc1)N1C[C@@H](CN2CCOCC2)[C@@H](CO)C1`, the results for the Percent Effect in assay [1] and in assay [2] were 5.03% and -6.96%, respectively.
On the same counts, the results for `CC(NC(=O)c1cc(Br)c2c(c1)OCCO2)C(N)=O` (configuration not stated) are -2.13% and -4.92%.
As for `CN1CCN(C(=O)c2ccc(=O)n(C)c2)Cc2ccccc21`, the Percent Effect in assay [1] is -5.51%; in assay [2] it was -29.2%.
On the same counts, the results for `CC(C)N1CC(C(=O)NCc2ccnc(-n3cccn3)c2)CC1=O` (configuration not stated) are -0.3% and -49.1%.
In the same order, the values of `CCC(O)CN1CCN(C(=O)c2cccn2Cc2ccccc2)CC1` (configuration not stated) are -0.0571% and 16.8%.
In the same order, the values of `Cc1cc(C(=O)N2C[C@@H]3[C@@H](C2)OCC(=O)N3CC2CC2)no1` are 9.42% and -55.2%.
Turning to `O=C1CO[C@@H]2CN(CC3CCOCC3)C[C@H]2N1CC1CC1`, the Percent Effect in assay [1] is 14.8%; in assay [2], 5.99%.
On the same counts, the results for `CC(C)n1ccnc1CN1CCCN(C(=O)c2cc(Cl)c[nH]2)CC1` are 3.35% and -53.1%.
In the same order, the values of `Cn1cnnc1C1CCCN(C(=O)c2ccc3c(c2)OCCCO3)C1` (configuration not stated) are 0% and 1.29%.
In the same order, the values of `Cc1cc(CN2CCN(CC(O)c3ccccc3)CC2)no1` (configuration not stated) are -5.08% and 3.56%.
Take `CC(O)CN1CCN(C(=O)c2ccc(Cn3cccn3)cc2)CC1` (configuration not stated): the Percent Effect in assay [1] was 5.51%; in assay [2], 14.6%.
`CC(=O)N1[C@@H](C(=O)NCC2CC2)C[C@@H]2CN(Cc3ccco3)C[C@@H]21`: the Percent Effect in assay [1] was 0.523%; in assay [2] it was -11.8%.
In the same order, the values of `O=C(NCC(O)c1cccs1)c1cccc(Cl)c1` (configuration not stated) are -5.75% and -20.5%.
